SENP6 inh = SENP6 protease inhibition | inhibition, % at 10 µM | 330,000 tested, 1.8% active | Q9GZR1 | Recombinant SENP6 catalytic domain, aminoluciferin luminescence;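 active = inhibition above about 50% at the single tested dose, limit read from the data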;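 also: plate controls were DMSO wells with enzyme for no effect and DMSO wells lacking enzyme for full effect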
Target sequence (Q9GZR1 628-1112 limits assumed): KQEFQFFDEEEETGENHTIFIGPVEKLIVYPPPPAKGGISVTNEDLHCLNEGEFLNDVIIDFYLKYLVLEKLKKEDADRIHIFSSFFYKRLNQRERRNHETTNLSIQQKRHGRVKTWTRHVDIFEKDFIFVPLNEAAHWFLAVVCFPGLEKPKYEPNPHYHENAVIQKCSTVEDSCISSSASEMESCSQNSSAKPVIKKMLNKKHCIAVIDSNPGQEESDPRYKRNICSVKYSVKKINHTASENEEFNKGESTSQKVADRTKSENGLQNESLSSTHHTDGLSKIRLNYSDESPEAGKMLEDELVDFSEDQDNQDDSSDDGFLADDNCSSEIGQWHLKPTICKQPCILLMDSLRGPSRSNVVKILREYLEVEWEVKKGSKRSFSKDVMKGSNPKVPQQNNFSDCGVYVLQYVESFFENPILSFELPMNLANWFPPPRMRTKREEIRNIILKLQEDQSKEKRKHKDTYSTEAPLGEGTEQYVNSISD
LGR2 antag = inhibitors of bursicon-induced Drosophila LGR2 receptor cAMP signaling; AID 720647; HEK293 LGR2, CRE-luciferase, bursicon-stimulated, 4 h; 380,000 tested, 0.35% active; inhibition, % at 9.99 µM;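 active = drop in luminescence signal, shown as inhibition above about 50% in the replicate tests, limit read from the data, passing the limit was not always enough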;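 also: agonist challenge used bursicon conditioned medium at about half maximal strength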
SENP8 block-1 = blocks human SENP8 cleavage of Nedd8 substrate | recombinant SENP8, Nedd8 substrate fluorescence | inhibition, % at 20 µM | 360,000 tested, 0.64% active | AID 602440; in the data active = inhibition mostly above about 40%, no sharp cut-off; inactive = mostly below about 27%
SENP8 block-2 = blocks the human protease SENP8; Q96LD8; purified SENP8, Z-RLRGG-aminoluciferin cleavage, luminescence; inhibition, % at 10 µM; 330,000 tested, 1.2% active; AID 2540; in the data active = inhibition above about 50%
SENP7 block = inhibitors of human SENP7 protease. 330,000 tested, 1.5% active. recombinant SENP7, Z-RLRGG-aminoluciferin luminescence, 40 min. AID 434973. inhibition, % at 5 µM;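 active = inhibition above about 50% at the single test dose, limit read from the data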;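 also: plate controls were DMSO with enzyme for no effect and no enzyme buffer wells for full effect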
HSP90 refold inh = inhibitors of HSP90 luciferase refolding in rabbit reticulocyte lysate; inhibition, % at 5.6 µM; luciferase refolding luminescence, 3 h; 290,000 tested, 0.91% active;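 active = inhibition above the screen-wide mean plus 3 SD, computed separately per campaign, cut at about 16% in these data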;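 also: 0% = DMSO wells and 100% = 60 µM geldanamycin wells; inhibitors lower the luminescence because luciferase stays unfolded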
SENP8 conf = confirmation of human SENP8 protease inhibitors | shares compounds with SENP7 block | Recombinant SENP8, Z-RLRGG-aminoluciferin luminescence, 60 min | inhibition, % at 12.5 µM | 6,200 tested, 40% active | AID 488912;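 active = mean inhibition across replicates above about 50%, limit read from the data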
SENP6 conf = confirmation of human SENP6 protease inhibitors; AID 488915; inhibition, % at 12.5 µM; recombinant SENP6, Z-RLRGG-aminoluciferin luminescence; 6,200 tested, 58% active; shares compounds with SENP7 block
SENP7 confirm = human SENP7 inhibition, confirmed; shares compounds with SENP7 block; recombinant SENP7, Z-RLRGG-aminoluciferin luminescence, 40 min; inhibition, % at 12.5 µM; 6,200 tested, 69% active
Casp3 SENP sel = caspase-3 inhibition (SENP selectivity assay) | shares compounds with SENP7 block | purified caspase-3, Z-DEVD-aminoluciferin luminescence, 60 min | inhibition, % at 12.5 µM | 6,200 tested, 60% active | AID 488918;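 active = mean inhibition above about 50%, limit read from the data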;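 also: plate controls were enzyme with DMSO for no effect and wells without caspase-3 for full effect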
Target sequence (P42574 28-227 limits assumed): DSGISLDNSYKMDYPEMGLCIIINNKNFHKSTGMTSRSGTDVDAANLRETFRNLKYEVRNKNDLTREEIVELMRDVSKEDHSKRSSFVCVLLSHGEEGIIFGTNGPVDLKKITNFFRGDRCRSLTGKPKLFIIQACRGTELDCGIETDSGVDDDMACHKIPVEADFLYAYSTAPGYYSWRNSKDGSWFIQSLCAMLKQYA
Luc interf = counter-screen for SENP inhibitors: luminescence interference. shares compounds with SENP7 block. Pre-incubated SENP8/Z-RLRGG-aminoluciferin, luciferase luminescence interference. inhibition, % at 12.5 µM. 6,200 tested, 39% active. AID 488919;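 active = mean inhibition above about 50% when retested at one dose, limit read from the data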;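 also: plate controls were DMSO wells with completed reaction for no effect and substrate without enzyme for full effect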
* = called active by the depositor; i = inactive; nt = not tested or not shown. Most compounds without a hit are left out; they make up all but 2.3% or so of the library.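 The calls were made as follows, unless noted: active = mean inhibition above about 50% in the one-dose retest (limit read from the data); inactive = the rest.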

SMILES	SENP6 inh	LGR2 antag	SENP8 block-1	SENP8 block-2	SENP7 block	HSP90 refold inh	SENP8 conf	SENP6 conf	SENP7 confirm	Casp3 SENP sel	Luc interf
O=[N+]([O-])c1cccc(-c2nnc(-c3ccc4c(c3)OCO4)o2)c1	47	-34	-24	26	65*	3	15	12	33	45	5
CCOc1ccc(/C=C/C2=NNC(=O)CC2)cc1	70*	-35	-5	55*	74*	0	-24	52*	88*	86*	68*
O=C1CCN2C=Nc3cccc4ccc1c2c34	69*	nt	i	59*	39	5	-25	17	6	-5	-5
O=C(Nc1ccc(F)cc1)N[C@H]1CC[C@H](CCNC(=O)c2ccccc2F)O[C@H]1CO	nt	11	nt	nt	nt	nt	nt	nt	nt	nt	nt
O=C(NNC(=S)Nc1ccccc1Cl)c1ccccc1	65*	-43	1	56*	91*	-1	16	22	28	28	34
CC(=O)c1c(C)[nH]c(C(=O)Nc2ccc3c(c2)OCCO3)c1C	58*	nt	16	23	58*	4	57*	53*	84*	75*	60*
COc1cc(/C=N/O)ccc1OCc1ccc(Cl)cc1	75*	nt	nt	43	59*	-3	64*	64*	86*	42	68*
COc1cc(CN2CC3(CN(C)C3)c3c([nH]c4cc(OC)ccc34)[C@@H]2CO)cc(OC)c1	nt	16	nt	nt	nt	nt	nt	nt	nt	nt	nt
O=c1oc(Nc2ccccc2F)nc2ccccc12	76*	-25	-139	54*	42	4	4	99*	103*	99*	98*
COc1ccc(Cl)cc1S(=O)(=O)NCCCn1ccnc1	53*	2	17	-4	0	-2	2	-3	-2	-3	-4
Cc1ccc2c(c1)sc(=NC(=O)C1CC1)n2C	14	-57	-5	-6	6	4	nt	nt	nt	nt	nt
O=C(O)c1ccc(-c2noc(-c3ccccc3C(F)(F)F)n2)cc1	82*	-77	18	67*	4	nt	5	29	43	38	46
c1ccc(CNc2ccc3ccccc3n2)nc1	87*	-14	-164	86*	-14	9	88*	89*	99*	92*	91*
C[C@H]1CN([C@@H](C)CO)C(=O)c2cccc(NC(=O)CCCCCC(=O)Nc3ccccc3N)c2O[C@@H]1CN(C)Cc1ccc(-c2ccccc2)cc1	nt	8	nt	nt	nt	nt	nt	nt	nt	nt	nt
Cc1ccc(C(=O)COC(=O)c2cccs2)cc1	94*	nt	11	87*	94*	-4	93*	92*	99*	92*	88*
C[C@H]1CN([C@@H](C)CO)C(=O)CCCn2cc(nn2)CO[C@H]1CN(C)S(=O)(=O)c1ccc(Oc2ccccc2)nc1	nt	1	nt	nt	nt	nt	nt	nt	nt	nt	nt
Cc1ccc(COn2c(-c3ccc(Cl)cc3)nc3ccc([N+](=O)[O-])cc32)cc1	67*	nt	22	42	56*	-1	11	17	49	22	24
Cc1ccc(-c2ccc3c(c2)O[C@@H](CN(C)C(=O)CC2CC2)[C@@H](C)CN([C@H](C)CO)S3(=O)=O)cc1	nt	20	nt	nt	nt	nt	nt	nt	nt	nt	nt
CC(C)CN(CCCNC(=O)CN1C(=O)COc2ccc(S(=O)(=O)N3CCCCCC3)cc21)CC(C)C	3	13	12	-2	-5	0	nt	nt	nt	nt	nt
O=C(Nc1ccc(OC(=O)c2ccco2)cc1)c1ccco1	83*	nt	14	29	86*	0	67*	62*	90*	53*	80*
Cc1ccc(C2=C/C(=C/c3cccs3)C(=O)O2)cc1	74*	-3	10	34	71*	4	-10	-2	5	19	4
Cn1cnnc1SCC(=O)c1cc2ccccc2oc1=O	-15	-11	-31	4	67*	3	10	9	4	-2	-6
CN1C(=O)/C(=C\c2ccccc2OCc2ccccc2)SC1=S	3	-2	26	-4	1	-3	nt	nt	nt	nt	nt
C[C@@H]1CN([C@H](C)CO)C(=O)c2cc(NS(=O)(=O)c3ccc(Cl)cc3)ccc2O[C@H]1CN(C)Cc1ccncc1	nt	2	nt	nt	nt	nt	nt	nt	nt	nt	nt
COc1ccc(C#Cc2ccc3c(=O)c4ccccc4n(C)c3c2)cc1	-8	nt	nt	-9	-13	-3	nt	nt	nt	nt	nt
SMILES	SENP6 inh	LGR2 antag	SENP8 block-1	SENP8 block-2	SENP7 block	HSP90 refold inh	SENP8 conf	SENP6 conf	SENP7 confirm	Casp3 SENP sel	Luc interf
O=C(CSc1nnc(NC(=O)c2ccccc2)s1)NCc1ccco1	22	0	-2	15	36	2	nt	nt	nt	nt	nt
COc1ccccc1CN1[C@@H]2Cn3c(cccc3=O)[C@H]1[C@@H](C(=O)N1CCc3ccccc3C1)[C@@H]2CO	nt	0	nt	nt	nt	nt	nt	nt	nt	nt	nt
C[C@H]1CN([C@@H](C)CO)C(=O)c2cccc(NC(=O)c3cnccn3)c2O[C@@H]1CN(C)Cc1ccc2c(c1)OCO2	nt	-2	nt	nt	nt	nt	nt	nt	nt	nt	nt
Cc1ccc(OCC(=O)Nc2cccc(C)n2)c(C)c1	74*	nt	0	45	65*	3	30	67*	90*	69*	22
C[C@H]1CCCCO[C@H](CN(C)CC2CCCCC2)[C@@H](C)CN([C@@H](C)CO)C(=O)c2cc(NS(=O)(=O)c3ccc(F)cc3)ccc2O1	nt	-14	nt	nt	nt	nt	nt	nt	nt	nt	nt
O=C(NCC(F)(F)F)[C@H]1[C@H](CO)[C@H]2Cn3c(cccc3=O)[C@H]2N1C(=O)c1ccccc1F	nt	7	nt	nt	nt	nt	nt	nt	nt	nt	nt
CNC[C@@H]1Oc2ccc(NC(=O)NC3CCCCC3)cc2C(=O)N([C@H](C)CO)C[C@H]1C	nt	-16	nt	nt	nt	nt	nt	nt	nt	nt	nt
O=C(CCCC(=O)c1ccccc1)NCCc1ccccc1	5	8	27	3	1	-3	nt	nt	nt	nt	nt
COc1cc(C(=O)Nc2nc(-c3ccc(C)cc3)cs2)ccc1OCC(=O)N1CCOCC1	-8	2	-57	-2	2	3	nt	nt	nt	nt	nt
O=C1C=C(Nc2ccccc2)c2ccccc2C1=O	81*	48	-392	73*	46	17*	-8	87*	72*	21	-6
CN1C(=O)c2cc(NC(=O)NC3CCCC3)ccc2OC[C@@H]2O[C@H](CC(=O)O)CC[C@H]21	nt	15	nt	nt	nt	nt	nt	nt	nt	nt	nt
CCOc1ccc2nc(NC(=O)c3cnccn3)sc2c1	24	nt	27	20	74*	-2	16	14	24	52*	14
